Results: ChEMBL document CHEMBL1157539, “Thousands of chemical starting points for antimalarial lead identification” (Nature, 2010)

How the values were obtained:
Assay type in all cases: functional
[1] = tested on: Plasmodium falciparum; assay: GSK_TCMDC: Inhibition of Plasmodium falciparum 3D7 in whole red blood cells, using parasite LDH activity as an index of growth. Test compounds present at 2uM
[2] = tested on: Plasmodium falciparum; assay: GSK_TCMDC: Inhibition of Plasmodium falciparum Dd2 in whole red blood cells, using parasite LDH activity as an index of growth. Test compounds present at 2uM
[3] = tested on: HepG2; assay: GSK_TCMDC: Percent inhibition of human HepG2 cell line. Test compounds present at 10uM.

Row | Structure (SMILES) | Inhibition [1] | Inhibition [2] | Inhibition [3]
1 | CC(=O)Nc1ncc(C(=O)Nc2ccc(-c3cccc(-c4nc5cc(C(F)(F)F)ccc5[nH]4)c3)cc2)s1 | 100% | 92% | 79%
2 | CC(C)CCn1c(Sc2ccc([N+](=O)[O-])cc2C(F)(F)F)nnc1-c1ccccc1Cl | 99% | 43% | 0%
3 | CC(=O)Nc1cccc(C(=O)Nc2cccc(-c3cccc(-c4nc5cc(F)ccc5[nH]4)c3)c2)c1 | 100% | 44% | 51%
4 | O=C(O)C(F)(F)F.O=S(=O)(NC1CCCCN(Cc2ccccc2O)C1)c1ccc(C(F)(F)F)cc1 (configuration not stated) | 84% | 39% | 1%
5 | CC(=O)Nc1ccc(C(=O)Nc2cccc(-c3cccc(-c4nc5cc(F)ccc5[nH]4)c3)c2)cn1 | 99% | 98% | 0%
6 | CC(ON1C(N)=NC(N)=NC1(C)C)c1ccccc1 (configuration not stated) | 96% | 58% | 65%
7 | ON=C(c1nc2ccccc2[nH]1)c1nc2ccccc2[nH]1 | 93% | 68% | 36%
8 | COc1ccc2c(c1C1CCN(CCCCNC(=O)c3ccc(NC(=O)c4ccc(Cl)cc4)cc3)CC1)CCCC2 | 100% | 99% | 19%
9 | Cc1cc(N[C@@H](Cc2ccccc2)C(=O)NCCc2ccccc2)nc(NCCc2ccccc2)n1.O=C(O)C(F)(F)F | 100% | 57% | 0%
10 | Cc1cc(N[C@@H](CC(C)C)C(=O)NC2CCCC2)nc(NCc2ccccc2C)n1.O=C(O)C(F)(F)F | 98% | 44% | 2%
11 | CN(C)Cc1cccc(CNC(=O)c2sccc2OCc2ccc(Cl)cc2)c1 | 90% | 88% | 7%
12 | O=C(NC1CCN(Cc2ccccc2)CC1)c1cc(-c2cccnc2)nc2ccc(Cl)cc12 | 97% | 26% | 0%
13 | COCCNCc1ccc(-c2ccc3c(Nc4ccc(Cl)cc4F)ccnc3c2)o1 | 100% | 100% | 15%
14 | O=C(Nc1ccc(Cl)c(Cl)c1)N(Cc1ccccc1Br)C1CCNCC1 | 96% | 8% | 13%
15 | O=C(Nc1ccc(-c2ccccc2)cc1)Nc1ccc2c(c1)CCNCC2.O=C(O)C(F)(F)F | 97% | 48% | 41%
16 | Cl.N[C@@H](CCNC1CCN(c2cccc(C(F)(F)F)c2)CC1)Cc1ccc(F)c(F)c1 | 100% | 69% | 100%
17 | COc1cc(Cc2cnc(N)nc2N)cc(OCc2cccc(C(=O)O)c2)c1OC.Cl | 92% | 0% | 8%
18 | CS(=O)(=O)O.NC1=NC(CCc2ccccc2)N(c2ccccc2)C(N)=N1 (configuration not stated) | 94% | 15% | 1%
19 | Nc1nccc2ccc(-c3ccc(Oc4ccccc4)cc3)cc12.O=C(O)C(F)(F)F | 98% | 80% | 36%
20 | O=C(NCCc1ccccc1)N(Cc1ccccc1-c1ccc(CNCCc2ccccc2)cc1)C1CCN(Cc2ccccc2)CC1.O=C(O)C(F)(F)F | 97% | 91% | 99%

Row | Structure (SMILES) | Inhibition [1] | Inhibition [2] | Inhibition [3]
21 | O=C(NCc1ccccc1)c1nn(CCCN2CCC(N3CCCC3)CC2)cc1-c1ccc(Cl)c(Cl)c1 | 100% | 89% | 29%
22 | Cc1ccc2nc(C)cc(N/N=C/c3cccc([N+](=O)[O-])c3)c2c1 | 100% | 99% | 0%
23 | C=C[C@H]1CN(CCCCCCC)CC[C@H]1CC(O)Cc1ccnc2cc(O)c(OC)cc12.O=C(O)C(=O)O (some centres not stated) | 95% | 59% | 7%
24 | O=C(CCCCCNC(=O)c1ccc(O)c(-c2ccc(Cl)c(Cl)c2)c1)NCc1cccc(C(F)(F)F)c1 | 92% | 10% | 2%
25 | CCCCCCCC1=NN2C(=N)C(=Cc3cc(Br)c(OCc4ccc(F)cc4)c(OCC)c3)C(=O)N=C2S1 | 95% | 0% | 4%
26 | Cc1cccc(Nc2nccc(Nc3cccc(C(=O)NCCN4CCOCC4)c3)n2)c1 | 91% | 11% | 10%
27 | CO/C(=C\C=C\c1cc2cc(Cl)c(Cl)cc2[nH]1)C(=O)NCCCN1CCN(c2cccc(OCC(=O)Nc3cccc(C(=O)c4ccccc4)c3)c2)CC1 | 94% | 88% | 48%
28 | O=[N+]([O-])c1ccc(C2=NN(S(=O)(=O)c3c(Cl)cc(Cl)cc3Cl)CCCC2)cc1 | 99% | 98% | 5%
29 | C=C[C@H]1CN(CCCCCCC)CC[C@H]1C[C@@H](Cc1ccnc2ccc(OC)cc12)OC(=O)[C@](OC)(c1ccccc1)C(F)(F)F | 96% | 96% | 12%
30 | CCCCC(CC)CN1C(=O)C(c2ccccc2)(c2ccccc2)N=C1N.O=CO (configuration not stated) | 94% | 98% | 32%
31 | O=C(Nc1ccc(Cl)cc1)Nc1ccc2nonc2c1 | 94% | 77% | 0%
32 | COC1CCC(C(=O)Nc2ccc(-c3cccc(-c4nc5cc(C(F)(F)F)ccc5[nH]4)c3)cc2)CC1 (configuration not stated) | 85% | 48% | 69%
33 | COC(=O)c1c(C#N)c(OC)cc(O)c1CSC[C@@H](CN1CCCCC1)Nc1nc(-c2ccc([N+](=O)[O-])cc2)cs1 | 100% | 77% | 8%
34 | O=C(Nc1ccc(N2CCN(Cc3cccc(F)c3)CC2)cc1)c1cccs1.O=C(O)C(F)(F)F | 95% | 92% | 0%
35 | COc1cc(Cc2c(C)nc3nc(N)nc(N)c3c2C)c(Br)c(OC)c1OC.Cl | 93% | 0% | 44%
36 | Cc1noc(C)c1-c1ccc2c(Nc3ccc(Cl)cc3)c(C(N)=O)cnc2c1.Cl | 94% | 67% | 9%
37 | Cc1ccc2nc(-c3ccc(C(=O)NC4CCN(Cc5ccccc5)CC4)s3)[nH]c2c1 | 97% | 83% | 13%
38 | Cc1cc(=NN=Cc2cccc(F)c2)c2cccc(C)c2[nH]1 | 100% | 53% | 14%
39 | O=C(O)C(F)(F)F.c1cncc(CCNCc2cccc(-c3csc(-c4nc5ccccc5[nH]4)c3)c2)c1 | 100% | 98% | 26%
40 | Cl.O=C(C(=O)c1ccc(Nc2ccnc3cc(-c4ccccn4)ccc23)cc1)c1ccccc1 | 93% | 34% | 22%

Row | Structure (SMILES) | Inhibition [1] | Inhibition [2] | Inhibition [3]
41 | CCOC(=O)c1ccc(OCc2ccc(-c3ccccc3)cc2)cc1 | 96% | 0% | 18%
42 | O=C(NCc1cccc(OC(F)(F)F)c1)c1cnc2c(c1)nc(-c1c[nH]c(-c3ccccc3)n1)n2CCc1c[nH]cn1 | 99% | 47% | 0%
43 | Cc1ccc(C(=O)Nc2ccc(Cl)c(N3CCN(CCc4ccccc4)CC3)c2)cc1.O=C(O)C(F)(F)F | 90% | 14% | 17%
44 | COc1cccc(C(=O)N2CCN(Cc3cccc(NC(=O)c4cccs4)c3)CC2)c1.O=C(O)C(F)(F)F | 95% | 95% | 6%
45 | N#Cc1ccc(-n2cc(C(=O)Nc3ccc4c(c3)CCN(C3CCC3)CC4)c(C(F)(F)F)n2)cc1.O=C(O)C(F)(F)F | 100% | 99% | 37%
46 | Cc1cc(OCC2CCN(c3ncc(C(=O)NC4CC4)cc3Cl)CC2)ccc1F | 96% | 96% | 16%
47 | O=C(Nc1ccccc1)N1CCOC(CCN2CCC(F)(F)CC2)(c2ccc(Cl)c(Cl)c2)C1 (configuration not stated) | 100% | 100% | 20%
48 | COc1ccc(NC(=O)c2ccc(C=Cc3ccc(C(F)(F)F)cc3)cc2)cc1N1CCN(C)CC1 | 99% | 47% | 46%
49 | COc1cc(NC(=O)/C=C/c2cc(F)cc(F)c2F)cc(OCCN2CCC(O)(c3ccccc3)CC2)c1.O=C(O)C(=O)O | 100% | 82% | 54%
50 | O=C(Nc1cccc(CN2CCCN(Cc3ccc(F)cc3)CC2)c1)c1cc2ccccc2s1.O=C(O)C(F)(F)F | 91% | 36% | 29%
51 | COc1cccc(C(=O)NCc2nnc(S)n2-c2ccc(Cl)c(Cl)c2)c1 | 100% | 100% | 0%
52 | CCN(CC)CCN(CCCc1ccc(-c2ccc(C(F)(F)F)cc2)cc1)C(=O)Cn1c(CCc2cccc(F)c2F)nc(=O)c2ccccc21.O=C(O)C(O)C(O)C(=O)O | 100% | 49% | 37%
53 | CC1(C)CCC(C)(C)c2c1ccc(C1CCN(CCCCNC(=O)c3ccc(-c4ccc(C#N)cc4)cc3)CC1)c2OCC(N)=O | 100% | 100% | 99%
54 | Cc1cc(=NN=Cc2cccc(Cl)c2)c2ccccc2[nH]1 | 100% | 100% | 22%
55 | O=C(NCCc1ccc(Cl)c(Cl)c1)c1ccc(CNC(=O)c2ccc(O)c(-c3ccc(Cl)c(Cl)c3)c2)cc1 | 97% | 3% | 0%
56 | O=C(C=Cc1ccc(Cl)c(Cl)c1)NCCCCCN1CCCC(CCCNC(=O)/C=C/c2ccccc2)C1 (configuration not stated) | 98% | 12% | 92%
57 | Cc1ccccc1C1CCN(C2CCC(NC(=O)c3ccc(-c4cccc(C(F)(F)F)c4)o3)CC2)CC1 (configuration not stated) | 99% | 100% | 56%
58 | CC(c1cccc(S(=O)(=O)NCc2ccc(Cl)cc2Cl)c1)N1CCC(N2CCCCC2)CC1 (configuration not stated) | 100% | 40% | 36%
59 | COc1cc(C2CCN(CCCCNC(=O)c3ccc(NC(=O)c4cc(C(F)(F)F)cc(C(F)(F)F)c4)cc3)CC2)ccc1OC(C)C | 100% | 100% | 21%
